Results: PubChem BioAssay (NCATS)
Several values for one entry are separate records, joined by “and”; a condition that tells them apart may be missing. Identical values can stand only once. Records with an inconclusive call do not appear. Activity calls are given as the source filed them. Unless noted, the call rests on the fitted dose curve; in most records, active means well fitted inhibition curve with a large enough effect; inconclusive means small, poorly fitted or top-dose-only effect; inactive means flat fitted curve, though single readings scatter.

What was measured:
[1] = Drug repurposing screens with cells derived from glioblastoma tumor samples (AID 1345199); details: GBM patient neurospheres viability, ATP luminescence, 48 h; further: nearly all actives have a fitted effect of over 40% in size; further: potency means the concentration at half of the fitted maximal effect; on activity, negative = cell killing: on the % scale 0 is the no-effect control and ±100 the full control effect
How it was run: (§1)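 Four patient lines of CD133+ GBM neurospheres were screened at several concentrations; hits were retested in those lines plus three slower-growing GBM lines, using 48-hour treatment and ATP-based viability.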

astro = control astrocytes; assay: as above; details: viability, ATP luminescence, 48 h; series mostly up to 45.9 µM
How it was run: as §1

[2] = target: Nuclear receptor subfamily 1 group I member 2 (Rattus norvegicus) (UniProt Q9R1A7); assay: qHTS assay for small molecule activators of the rat pregnane X receptor (rPXR) signaling pathway (AID 651751; call rule not given here; further: 0% is about no effect); details: rPXR reporter cells, luciferase (One-Glo), 24 h
[3] = qHTS assay for small molecule activators of the human pregnane X receptor (PXR) signaling pathway (AID 720659; call rule not given here; further: 0% is about no effect); details: DPX-2 HepG2 CYP3A4-luciferase, 24 h; series mostly up to 92.3 µM
[4] = at 20 µM (top of the series), tumour line C
[5] = at 21.2 µM (top of the series), tumour line B
[6] = at 21.2 µM (top of the series), tumour line D
[7] = at 21.3 µM (top of the series), tumour line A
[8] = at 45.9 µM (top of the series), tumour line B
[9] = at 45.9 µM (top of the series), tumour line D
[10] = at 46 µM (top of the series), tumour line A
[11] = at 46.1 µM (top of the series), tumour line C

Nuclear receptor subfamily 1 group I member 2 (Rattus norvegicus), sequence (Q9R1A7 whole entry, looked up): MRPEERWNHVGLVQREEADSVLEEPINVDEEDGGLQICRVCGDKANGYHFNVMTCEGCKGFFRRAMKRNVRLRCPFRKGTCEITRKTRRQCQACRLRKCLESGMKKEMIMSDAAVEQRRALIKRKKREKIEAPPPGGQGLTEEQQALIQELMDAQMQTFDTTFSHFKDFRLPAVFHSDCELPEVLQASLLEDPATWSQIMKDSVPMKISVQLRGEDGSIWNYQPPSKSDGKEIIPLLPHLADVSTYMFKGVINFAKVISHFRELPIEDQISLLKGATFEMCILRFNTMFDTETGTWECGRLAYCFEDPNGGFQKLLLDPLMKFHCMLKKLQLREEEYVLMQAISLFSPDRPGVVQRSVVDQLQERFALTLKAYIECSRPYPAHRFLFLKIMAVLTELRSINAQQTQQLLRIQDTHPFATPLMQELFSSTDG

CC1(C)S[C@@H]2[C@H](N)C(=O)N2[C@H]1C(=O)O
inactive: activity, negative = cell killing [1, 4] -3.46% | activity, negative = cell killing [1, 5] -7.3% | activity, negative = cell killing [1, 6] -20.2% | activity, negative = cell killing [1, 7] -24.1% | Potency (astro)

CC(=O)OO
inactive: activity, negative = cell killing [1, 8] -7.1% | activity, negative = cell killing [1, 9] -0.699% | activity, negative = cell killing [1, 10] -24.9% | activity, negative = cell killing [1, 11] 3.69% | Potency (astro)

S=C(S)N1CCNCC1
inactive: activity, negative = cell killing [1, 8] -3.67% | activity, negative = cell killing [1, 9] -4.89% | activity, negative = cell killing [1, 10] -30% | activity, negative = cell killing [1, 11] -13.9% | Potency (astro)

C[C@]12C=CC(=O)C=C1CC[C@@H]1[C@@H]2CC[C@]2(C)OC(=O)CC[C@@H]12
inactive: activity, negative = cell killing [1, 8] -3.73% | activity, negative = cell killing [1, 9] -7.84% | activity, negative = cell killing [1, 10] -28.6% | activity, negative = cell killing [1, 11] 1.2% | Potency (astro)

CN(C)[C@H](Cc1ccccc1)c1ccccc1
inactive: activity, negative = cell killing [1, 8] -3.48% | activity, negative = cell killing [1, 9] -20.8% | activity, negative = cell killing [1, 11] -18.9% | Potency (astro)
active: Potency ([1]; tumour line A) 20 µM

C[C@]12C[C@H]3S[C@H]3C[C@@H]1CC[C@@H]1[C@@H]2CC[C@]2(C)[C@@H](O)CC[C@@H]12
active: Potency ([1]; tumour line A) 14.1 µM
inactive: activity, negative = cell killing [1, 4] -0.246% | activity, negative = cell killing [1, 5] -21.3% | activity, negative = cell killing [1, 6] -16.8% | Potency (astro)

[O]=[Cd]
inactive: activity, negative = cell killing [1, 8] -6.73% | activity, negative = cell killing [1, 9] 0.985% | activity, negative = cell killing [1, 10] -15% | activity, negative = cell killing [1, 11] -5.34% | Potency (astro) | max response [2] 0.17% | outcome [3]

O=Cc1ccco1
inactive: activity, negative = cell killing [1, 8] -3.46% | activity, negative = cell killing [1, 9] 2.23% | activity, negative = cell killing [1, 10] -6.89% | activity, negative = cell killing [1, 11] -7% | Potency (astro) | max response [2] 4.33% | outcome [3]

CC(C)Nc1ccc(Nc2ccccc2)cc1
inactive: activity, negative = cell killing [1, 11] -13.8%
active: Potency ([1]; tumour line A) 11.2 µM | Potency ([1]; tumour line B) 17.8 µM | Potency ([1]; tumour line D) 20 µM | Potency (astro) 22.4 µM

CN(C)[C@@H]1C(=O)C(C(N)=O)=C(O)[C@@]2(O)C(=O)C3=C(O)c4c(O)ccc(Cl)c4[C@@](C)(O)[C@H]3C[C@@H]12
inactive: activity, negative = cell killing [1, 4] -1.9% | activity, negative = cell killing [1, 5] -17.1% | activity, negative = cell killing [1, 6] 7.37% | activity, negative = cell killing [1, 7] -17.5% | Potency (astro)

O=[N+]([O-])c1ccccc1
inactive: activity, negative = cell killing [1, 8] -3.33% | activity, negative = cell killing [1, 9] -6.09% | activity, negative = cell killing [1, 10] -9.64% | activity, negative = cell killing [1, 11] -9.59% | Potency (astro)

CCC(C)(S(=O)(=O)CC)S(=O)(=O)CC
inactive: activity, negative = cell killing [1, 8] -9.18% | activity, negative = cell killing [1, 9] -21.6% | activity, negative = cell killing [1, 10] -5.61% | activity, negative = cell killing [1, 11] -8.4% | Potency (astro)

ClC=C(Cl)Cl
inactive: activity, negative = cell killing [1, 8] -0.797% | activity, negative = cell killing [1, 9] -16.6% | activity, negative = cell killing [1, 10] -33.6% | activity, negative = cell killing [1, 11] -1.4% | Potency (astro) | max response [2] 1.22% and -1.96% | outcome [3]

CC(C)CCON=O
inactive: activity, negative = cell killing [1, 8] 0.0037% | activity, negative = cell killing [1, 9] -3.58% | activity, negative = cell killing [1, 10] -24.7% | activity, negative = cell killing [1, 11] 2.53% | Potency (astro) | max response [2] 1.54% | outcome [3]

C#CCN1CC(=O)N(COC(=O)C2C(C=C(C)C)C2(C)C)C1=O (stereo not given)
inactive: activity, negative = cell killing [1, 8] -9.8% | activity, negative = cell killing [1, 9] 15.2% | activity, negative = cell killing [1, 10] -23.1% | activity, negative = cell killing [1, 11] -15.9% | Potency (astro)

O=S(=O)(O)c1cc(O)ccc1O
inactive: activity, negative = cell killing [1, 4] 0.614% | activity, negative = cell killing [1, 5] -13.4% | activity, negative = cell killing [1, 6] -2.62% | activity, negative = cell killing [1, 7] -30% | Potency (astro)

CC1(C)[C@H](C=C(Cl)Cl)[C@H]1C(=O)OCc1c(F)c(F)cc(F)c1F
inactive: activity, negative = cell killing [1, 8] -3.56% | activity, negative = cell killing [1, 9] -11.5% | activity, negative = cell killing [1, 10] -26.8% | activity, negative = cell killing [1, 11] -13.8% | Potency (astro)

CNC(=O)OCC[N+](C)(C)C
inactive: activity, negative = cell killing [1, 8] -5.85% | activity, negative = cell killing [1, 9] -20% | activity, negative = cell killing [1, 10] -22.4% | activity, negative = cell killing [1, 11] -19.7% | Potency (astro)

O=C/C=C/c1ccccc1
inactive: activity, negative = cell killing [1, 8] 0.0687% | activity, negative = cell killing [1, 9] -9.63% | activity, negative = cell killing [1, 10] -23.4% | activity, negative = cell killing [1, 11] 1.48% | Potency (astro) | max response [2] -2.3% and 9.18% | outcome [3]

CCC1(c2ccccc2)C(=O)NC(=O)N(C)C1=O (stereo not given)
inactive: activity, negative = cell killing [1, 8] -7.4% | activity, negative = cell killing [1, 9] -10.2% | activity, negative = cell killing [1, 10] -23% | activity, negative = cell killing [1, 11] 7.87% | Potency (astro)

c1cc2c(c(NC3=NCCN3)c1)CCCC2
active: Potency ([1]; tumour line A) 14.1 µM
inactive: activity, negative = cell killing [1, 8] -18.6% | activity, negative = cell killing [1, 9] -28.2% | activity, negative = cell killing [1, 11] 1.62% | Potency (astro)
